Reference: PubChem BioAssay
For some assays here: Measured potencies and affinities stand elsewhere. Active and inactive are the calls of the source. Unless noted, how the calls were made is not given here.

Columns and labels:
[1] = antimalarial activity against Dd2 strain (AID 2302;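 active means growth inhibition above 50% at the single 2 µM test dose, taken to imply half-maximal potency below 2 µM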;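 further: 0% = DMSO untreated growth and 100% = chloroquine plus artemisinin killed control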); settings: P. falciparum Dd2 in RBCs, LDH growth readout, 72 h; at 2 µM; stronger effect = higher value
[2] = human hepatoma cell viability loss – ATP luminescence, cytotoxicity control for P. falciparum antimalarial project, primary screen (AID 2303;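 active means inhibition above 50%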;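 further: 0% = DMSO wells and 100% = digitonin-killed cells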); settings: HepG2 viability, 24-48 h, at 10 µM, stronger effect = higher value
[3] = biological target: L-lactate dehydrogenase (Plasmodium falciparum (isolate CDC / Honduras)) (UniProt Q27743); assay: PfLDH activity inhibition – cell lysate, 3D7 strain, counter-screen for P. falciparum growth inhibition project (AID 2304);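 further: 0% = vehicle and 100% = reference inhibitor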; settings: P. falciparum 3D7 crude extract, LDH APAD/NBT absorbance; at 2 µM; stronger effect = higher value
L-lactate dehydrogenase (Plasmodium falciparum (isolate CDC / Honduras)), sequence (Q27743 whole entry, looked up): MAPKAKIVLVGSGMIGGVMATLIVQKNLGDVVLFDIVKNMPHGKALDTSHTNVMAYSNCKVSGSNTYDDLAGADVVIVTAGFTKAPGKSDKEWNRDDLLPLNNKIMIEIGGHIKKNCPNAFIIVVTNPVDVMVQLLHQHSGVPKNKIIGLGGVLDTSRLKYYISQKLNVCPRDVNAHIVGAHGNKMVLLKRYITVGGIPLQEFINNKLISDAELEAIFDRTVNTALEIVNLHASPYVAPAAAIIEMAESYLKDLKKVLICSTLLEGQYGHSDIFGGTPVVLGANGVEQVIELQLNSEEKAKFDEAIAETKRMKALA

[4] = inhibition of 3D7 malaria parasite growth – strain 3D7 (AID 2306);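 further: 0% = DMSO wells and 100% = chloroquine plus artemisinin control wells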; settings: P. falciparum 3D7 erythrocytic growth, LDH absorbance, 72 h; at 2 µM; stronger effect = higher value
[5] = biological target: Calcium-dependent protein kinase 1 (Plasmodium falciparum (isolate 3D7)) (UniProt P62344); assay: PfCDPK1 kinase inhibitors, biochemical, TCAMS library (AID 1159585; cut-off not given, nearly all actives have IC50 up to about 0.98 µM;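 further: inhibitors leave more ATP so luminescence rises with inhibition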); settings: recombinant PfCDPK1, Kinase-Glo ATP depletion luminescence
Calcium-dependent protein kinase 1 (Plasmodium falciparum (isolate 3D7)), sequence (P62344 whole entry, looked up): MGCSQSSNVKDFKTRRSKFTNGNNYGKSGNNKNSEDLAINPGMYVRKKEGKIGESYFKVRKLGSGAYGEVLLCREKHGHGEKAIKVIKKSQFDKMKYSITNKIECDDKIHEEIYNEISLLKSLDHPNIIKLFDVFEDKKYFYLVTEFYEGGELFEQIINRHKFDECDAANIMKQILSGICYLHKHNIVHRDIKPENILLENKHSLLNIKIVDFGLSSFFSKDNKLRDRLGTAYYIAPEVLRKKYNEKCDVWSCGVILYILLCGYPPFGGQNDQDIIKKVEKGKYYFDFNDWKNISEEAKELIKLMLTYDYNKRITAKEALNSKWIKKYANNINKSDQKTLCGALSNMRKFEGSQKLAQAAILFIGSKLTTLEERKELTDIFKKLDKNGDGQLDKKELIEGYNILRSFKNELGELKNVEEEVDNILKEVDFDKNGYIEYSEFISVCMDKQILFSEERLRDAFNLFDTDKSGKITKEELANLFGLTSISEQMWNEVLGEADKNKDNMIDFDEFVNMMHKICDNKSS

[6] = biological target: Plasmodium falciparum protein kinase 6 (PK6, PF3D7_1337100) (UniProt Q8IDW1); assay: PfPK6 kinase inhibitors, biochemical, TCAMS library (AID 1159586); settings: recombinant PfPK6, Kinase-Glo ATP depletion luminescence
Plasmodium falciparum protein kinase 6 (PK6, PF3D7_1337100), sequence (Q8IDW1 1-305): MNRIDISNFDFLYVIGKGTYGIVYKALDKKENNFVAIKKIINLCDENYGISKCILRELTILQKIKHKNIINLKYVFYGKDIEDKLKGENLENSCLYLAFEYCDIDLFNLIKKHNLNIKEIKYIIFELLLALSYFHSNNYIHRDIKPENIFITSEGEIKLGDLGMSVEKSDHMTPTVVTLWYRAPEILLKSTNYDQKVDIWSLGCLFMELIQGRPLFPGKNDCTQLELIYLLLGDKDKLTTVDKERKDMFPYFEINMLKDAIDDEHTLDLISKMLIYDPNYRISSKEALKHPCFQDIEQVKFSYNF

[7] = biological target: Protein kinase 7 (PK7), Plasmodium falciparum 3D7 (PF3D7_0213400) (UniProt Q7YTF7); assay: inhibition of Plasmodium PK7 catalytic activity – biochemical, TCAMS antimalarial set, Kinase-Glo luminescence (AID 1159587); settings: recombinant PfPK7, Kinase-Glo ATP depletion luminescence
Protein kinase 7 (PK7), Plasmodium falciparum 3D7 (PF3D7_0213400), sequence (Q7YTF7 1-343): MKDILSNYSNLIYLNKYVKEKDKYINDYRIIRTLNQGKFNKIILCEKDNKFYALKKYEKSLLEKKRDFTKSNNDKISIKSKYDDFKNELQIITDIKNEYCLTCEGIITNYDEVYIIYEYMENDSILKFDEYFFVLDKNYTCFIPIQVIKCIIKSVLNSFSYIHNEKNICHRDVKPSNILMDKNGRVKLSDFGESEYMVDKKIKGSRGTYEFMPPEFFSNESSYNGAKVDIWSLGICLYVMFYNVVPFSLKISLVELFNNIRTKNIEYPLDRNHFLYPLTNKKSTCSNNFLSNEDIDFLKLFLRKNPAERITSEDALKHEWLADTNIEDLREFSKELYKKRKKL

[8] = biological target: Calcium-dependent protein kinase 4 (Plasmodium falciparum (isolate 3D7)) (UniProt Q8IBS5); assay: PfCDPK4 kinase inhibitors, biochemical, TCAMS library (AID 1159588; cut-off not given, nearly all actives have IC50 up to about 0.91 µM); settings: recombinant PfCDPK4, Kinase-Glo ATP depletion luminescence
Calcium-dependent protein kinase 4 (Plasmodium falciparum (isolate 3D7)), sequence (Q8IBS5 whole entry, looked up): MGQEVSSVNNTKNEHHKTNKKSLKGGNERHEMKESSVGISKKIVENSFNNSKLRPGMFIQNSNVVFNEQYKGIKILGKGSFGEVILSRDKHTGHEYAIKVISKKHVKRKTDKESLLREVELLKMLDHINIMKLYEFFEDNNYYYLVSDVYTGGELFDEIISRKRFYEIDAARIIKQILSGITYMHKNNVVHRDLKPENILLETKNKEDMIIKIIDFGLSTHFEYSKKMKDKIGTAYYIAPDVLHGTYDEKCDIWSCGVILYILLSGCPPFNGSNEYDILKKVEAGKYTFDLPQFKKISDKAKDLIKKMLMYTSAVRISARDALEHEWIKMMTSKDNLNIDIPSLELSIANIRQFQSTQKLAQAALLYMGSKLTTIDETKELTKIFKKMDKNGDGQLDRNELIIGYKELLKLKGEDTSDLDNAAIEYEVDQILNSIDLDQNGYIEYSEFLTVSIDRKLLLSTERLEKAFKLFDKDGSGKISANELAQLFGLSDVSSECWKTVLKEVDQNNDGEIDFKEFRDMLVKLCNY

Cc1cccc(NC(=O)c2cnc(N3CCN(c4ccncc4)CC3)c(Cl)c2)c1
inactive: inhibition [2] 36% | inhibition [3] -2% | outcome [5] | outcome [6] | outcome [7] | outcome [8]
active: growth inhibition [1] 54% | growth inhibition [4] 100%

CCCCCCCN1CC[C@@H](CCC(O)c2ccnc3ccc(OC)cc23)[C@@H](CC)C1 (some centres not stated)
active: growth inhibition [1] 93% | growth inhibition [4] 97%
inactive: inhibition [2] 34% | inhibition [3] -1% | outcome [5] | outcome [6] | outcome [7] | outcome [8]

C=CCn1c(Sc2ccc(C#N)c([N+](=O)[O-])c2)nnc1-c1ccc(Cl)cc1
inactive: inhibition [2] 13% | inhibition [3] 3% | outcome [5] | outcome [6] | outcome [7] | outcome [8]
active: growth inhibition [1] 85% | growth inhibition [4] 97%

O=C(c1ccc(-c2ccc(-c3nc4ccc(C(F)(F)F)cc4[nH]3)s2)cc1)N1CCCCC1CN1CCC(O)C1 (configuration not stated)
inactive: inhibition [3] 3% | outcome [5] | outcome [6] | outcome [7] | outcome [8]
active: growth inhibition [1] 80% | inhibition [2] 90% | growth inhibition [4] 92%
